# This is a sample that favours compounds with a hit; in the whole collection about 7.3% have one here.
# KinaseGlo FLuc = counter-screen: inhibitors of Kinase-Glo firefly luciferase; Q27757; Kinase-Glo luciferase, ATP luminescence, 8 min; Potency, µM (titrated, usually from 38.3 µM), actives largely listed as inhibitors; 200,000 compounds, 0.28% hits; AID 1379; further: nearly all actives have a fitted effect of over 60% in size
#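 Kinase-Glo luciferase light output from ATP and luciferin was measured with 10 uM ATP, within the enzyme's linear range. Buffer: 50 mM imidazole pH 7.2, 50 mM KCl, 7 mM MgCl2, 0.01% Tween 20, 0.05% BSA; luminescence read after 8 min at ambient temperature.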
# ELG1 genotoxic = induces genotoxicity in HEK293T cells with luciferase-tagged ELG1; HEK293T ELG1-luciferase reporter, luminescence, 16 h; Potency, µM (doses to about 46 µM), hits mostly activators; 330,000 compounds, 1.3% hits; further: nearly all actives have a fitted effect of over 60% in size
#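 HEK293T cells expressing luciferase-tagged ELG1 were treated with compound or DMSO for 16 hr at 37°C. Luciferase activity was then read after 30 min with ONE-Glo at room temperature; rising signal flags genetic stress.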
# Rab9 promoter act = activators of Rab9 promoter | Huh7 Rab9 promoter-luciferase reporter, luminescence, 24 h | Potency, µM (highest dose often 9.22 µM), usual class: activators | 320,000 compounds, 2.8% hits | AID 485297; further: nearly all actives have a fitted effect of over 60% in size
#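 Stable Rab9-luc Huh7, 1500 cells/well, 2 h settle; cmpd in DMSO, 24 h, 37 °C/5% CO2; luciferase reagent 10 min RT; luminescence.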
# NPC1 prom act = activates the NPC1 promoter; Huh7 NPC1 promoter luciferase reporter, 24 h; Potency, µM (series often up to 9.22 µM), most hits filed as activators; 320,000 compounds, 2.4% hits; further: nearly all actives have a fitted effect of over 60% in size
#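 Huh7 reporter cells (NPC1 promoter driving luciferase) are dosed with compound for 24 h at 37 °C, 5% CO2; luciferase detection reagent is then added and luminescence measured after 10 min at ambient temperature.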
# SMN2 splice up = SMN2 splice variant enhancement; HEK293 SMN2-luciferase splicing reporter, luminescence, 30-36 h; Potency, µM (top dose mostly 46.1 µM), actives largely listed as activators; 210,000 compounds, 2.8% hits; further: nearly all actives have a fitted effect of over 55% in size
#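 qHTS luciferase splicing reporter: luminescence rises when SMN2 exon 7 is included in transfected HEK293 cells. Compound exposure lasted 30-36 h at 37C, with 4.5 mM final sodium butyrate as control, followed by a ONE-Glo read.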
# FLuc counter = inhibits or activates purified firefly luciferase, miR-21 counter-screen. P08659. purified FLuc, Km substrates, luminescence inhibition. Potency, µM (series often up to 57.5 µM), hits mostly inhibitors. 360,000 compounds, 6.9% hits. AID 588342; further: nearly all actives have a fitted effect of over 55% in size
# Target sequence (P08659 whole entry, looked up): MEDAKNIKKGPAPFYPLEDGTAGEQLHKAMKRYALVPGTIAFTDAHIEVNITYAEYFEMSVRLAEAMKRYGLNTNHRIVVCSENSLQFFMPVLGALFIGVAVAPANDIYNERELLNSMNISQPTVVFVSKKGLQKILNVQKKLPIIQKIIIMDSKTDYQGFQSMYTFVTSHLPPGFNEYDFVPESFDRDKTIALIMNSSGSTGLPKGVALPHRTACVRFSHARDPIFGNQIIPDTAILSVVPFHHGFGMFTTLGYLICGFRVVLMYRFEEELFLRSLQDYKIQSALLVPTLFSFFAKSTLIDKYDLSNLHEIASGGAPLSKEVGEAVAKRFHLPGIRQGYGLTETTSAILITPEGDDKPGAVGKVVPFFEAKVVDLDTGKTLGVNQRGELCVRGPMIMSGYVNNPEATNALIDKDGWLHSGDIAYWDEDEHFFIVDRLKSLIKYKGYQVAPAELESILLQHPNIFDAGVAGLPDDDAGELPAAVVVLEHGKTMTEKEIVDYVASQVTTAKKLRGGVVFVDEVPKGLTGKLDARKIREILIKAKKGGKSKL
#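 Purified P. pyralis luciferase (10nM final) with 10uM D-luciferin and 10uM ATP (Km levels) in 50mM Tris acetate pH 7.5, 10mM Mg acetate, 0.01% Tween-20, 0.05% BSA; qHTS 6-point titration, ~60 µM downward; luminescence read.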
# Numbers stand for hits; . = inactive; ? = inconclusive; / = no result given; [ ] = dose if it differs, or a comment. The call rests on the fitted dose curve; in most records, active means well fitted curve in the direction sought with a large enough effect; inconclusive means small, poorly fitted or top-dose-only effect, or another doubt; inactive means no such curve, though single readings can be large; an effect the other way counts as inactive or inconclusive.
SMILES,KinaseGlo FLuc,ELG1 genotoxic,Rab9 promoter act,NPC1 prom act,SMN2 splice up,FLuc counter
CC(C)c1ccc(O)c(NC(=O)c2cncc(Br)c2)c1,.,?,.,.,.,?
CC(=O)Nc1cccc(C(=O)N/N=C/c2cccnc2)c1,.,.,.,.,.,?
COc1ccc(-c2cc(-c3cc(F)ccc3O)[nH]n2)cc1OC,.,?,4µM,3.2µM,?,8.5µM
O=C(NC(=S)Nc1ccc(N2CCOCC2)c(Cl)c1)c1cccs1,.,.,?,?,.,19µM
O=c1[nH]ncc(N/N=C\c2ccncc2)c1Cl,.,?,.,.,?,.
COc1ccc(OC)c(C(=O)c2ccc(C(=O)Nc3ccc4ccccc4c3)cc2)c1,.,?,.,.,.,.
CCN(CC)S(=O)(=O)c1ccc2c(c1)nc(CCC(=O)Nc1ccc(N3CCOCC3)cc1)n2C,.,.,.,.,.,17µM
Cc1cc(OCc2cc(C(=O)N3CCCCCC3)no2)cc(C)c1Cl,/,?,2.51µM,2.82µM,/,13.5µM
CSCCC1C(C#N)=C(N)Oc2n[nH]c(-c3cccs3)c21 (stereo not drawn),/,.,.,.,/,.
O=C(Nc1cc(-c2ccccc2)[nH]n1)c1ccccc1,/,?,0.63µM,0.56µM,/,4.8µM
COc1ccccc1-c1cc(C(=O)N2CCN(c3ccc(F)cc3)CC2)no1,.,.,.,.,.,.
Cc1csc2c(N3CCN(C(=O)Nc4ccccc4)CC3)ncnc12,/,.,.,.,/,?
CCN(CC)c1ccc(C(=O)NNC(=O)CN2C(=O)NC3(CCCCC3)C2=O)cc1,/,.,.,.,/,9.5µM
CN(C)S(=O)(=O)N1CCN(C(=O)N2CCOCC2)CC1,.,.,.,.,.,.
CCOC(=O)c1ccc(NC(=O)c2noc3c2CCCC3)cc1,/,/,/,/,/,8.5µM
CCOc1ccc(-c2nnc(N)s2)cc1,.,11µM,?,?,11µM,13µM
O=C(Nc1ccc(O)cc1)c1ccc2c(c1)C(=O)N(Cc1ccccc1)C2=O,/,.,.,.,/,.
COc1cc(S(=O)(=O)Nc2ccc(C)cc2)ccc1N=Cc1c(C)[nH]n(-c2ccc(C)cc2)c1=O,.,.,.,.,.,.
C/C(=N\NC(=O)CSCc1ccccc1Cl)c1cc(O)ccc1O,.,?,.,.,/,19µM
O=C(Nc1ccccc1)Nc1ccc2snnc2c1,.,.,?,?,11µM,11µM
O/N=C/c1cn(-c2ccccc2)nc1-c1ccc2c(c1)OCCO2,.,.,.,.,.,?
O=c1[nH]c(C(Cl)Cl)nc2sc3c(c12)CCN(Cc1ccccc1)C3,.,.,.,.,.,?
COc1ccc2nc(N3C(=O)CC(Cc4ccc(C)cc4)C3=O)sc2c1 (stereo not drawn),.,.,.,.,.,?
O=C(CSc1nnc(-c2ccccc2O)o1)N1CCCCC1,/,?,.,.,/,11µM
CCC(=O)Nc1cccc(NC(=S)NC(=O)c2ccc(C)cc2)c1,.,?,1.6µM,2µM,10µM,6.7µM
SMILES,KinaseGlo FLuc,ELG1 genotoxic,Rab9 promoter act,NPC1 prom act,SMN2 splice up,FLuc counter
Cc1ccc(NC(=O)c2ccccc2Cl)c(Cl)c1,.,.,?,.,.,19µM
CN(C(=O)c1ccco1)c1nc(-c2ccccc2)cs1,/,?,2µM,2.5µM,/,5.4µM
CCOc1cc(S(=O)(=O)n2c(C)nc3ccccc32)ccc1F,.,.,.,.,.,.
S=C(NCCCN1CCOCC1)Nc1ccc(Cl)c(Cl)c1,.,.,.,.,.,.
Cc1cc2n(n1)SC(Nc1ccccc1)N2 (stereo not drawn),.,.,.,.,.,.
Cc1cc(C(C)(C)C)ccc1OCCN1CCCC1,.,.,.,.,.,.
COc1ccc(C(=O)Nc2cccc(/C(C)=N\NC(=O)c3ccoc3C)c2)cc1OC,/,.,.,.,/,17µM
CNC(=O)CSc1nnc(NC(=O)C2CC(=O)N(c3ccccc3OC)C2)s1 (stereo not drawn),/,.,.,.,/,.
CCc1cc(C(=O)NNC(=S)NCc2ccccc2)cs1,.,.,.,.,.,.
COC(=O)c1ccc(N/C(C)=C/C(=O)c2ccc(C)o2)cc1,.,.,.,.,.,12µM
CCc1ccc2c(CN(C)Cc3ccccc3OC)cc(=O)oc2c1,/,.,.,.,/,16.9µM
Cc1occc1C(=O)Nc1ccccc1C(=O)O,.,?,.,.,.,26.9µM
CN(C)c1nc(NCc2ccccc2)nc(N/N=C/c2cccc(Br)c2)n1,.,.,.,.,/,.
CCc1nc(Nc2ccc(O)cc2)c2oc3ccccc3c2n1,/,.,.,.,/,19µM
Cc1nccc2[nH]c(=O)c(C(=O)NC3CCCCC3C)cc12 (stereo not drawn),.,.,.,.,13µM,.
CC(=O)N(/N=C1\Sc2ccccc2C1=O)c1ccccc1,.,?,.,.,14µM,?
Cc1ccc(C(=O)O/N=C(\N)c2cccc([N+](=O)[O-])c2)cc1,.,?,3.55µM,3.55µM,.,0.19µM
Cn1c(SCC(=O)NCC2COc3ccccc3O2)nnc1C(F)(F)F (stereo not drawn),/,.,/,/,/,/
Nc1ccccc1SC1CC(=O)N(c2ccc(Cl)c(Cl)c2)C1=O (stereo not drawn),/,.,.,.,/,.
COc1cccc2c(Cl)c(CCCl)c(C)nc12,.,.,.,.,.,21µM
COc1ccccc1C1=CC(=O)CC(C)(C)C1=O,/,.,.,.,/,.
COc1ccc(-c2ccc3ccccc3n2)cc1,?,0.92µM,0.398µM,0.708µM,12.6µM,1.2µM
N#CC(=C1N=c2ccccc2=N1)c1c(O)[nH]c2ccccc12,.,.,.,.,.,?
Nc1c(C(=O)Nc2ccc(C(=O)O)cc2)sc2nc3c(cc12)CCCC3,/,/,/,/,?,0.19µM
CC1CCN(C(=O)CNC(=O)Cn2ccc3ccccc3c2=O)CC1,.,.,.,.,.,.
SMILES,KinaseGlo FLuc,ELG1 genotoxic,Rab9 promoter act,NPC1 prom act,SMN2 splice up,FLuc counter
S=C(Nc1ccc(Cl)cc1)Nc1ccc2c(c1)OCCO2,/,.,?,?,/,11µM
CN(C)c1ccc(C(=O)OCC(=O)N2CCOCC2)cc1,.,.,.,.,.,.
CCOc1ccc(N2CC(C(=O)NCc3ccco3)CC2=O)cc1 (stereo not drawn),/,.,.,.,/,.
CCc1nc(SCCO)c2oc3ccccc3c2n1,.,.,.,.,.,?
Cc1ccc(NC(=O)c2nc(S(=O)(=O)Cc3ccc(F)cc3)ncc2Cl)cc1C,/,/,/,/,/,.
CCn1cc(Br)c(C(=O)Nc2ccc(C(=O)OC(C)C)cc2)n1,.,.,?,?,.,15µM

# High-throughput results as filed in PubChem.
